Read-out in experiment [1]: Matrix Metallopeptidase 1 (MMP1), MMP1 (gene 4312)
Put plainly: BSK_BE3C_MMP1: BioMAP Diversity Plus: BE3C Assay for Matrix Metallopeptidase 1 (MMP1) Biomarker Activity (AID 2283024). Particulars: primary human bronchial epithelial cells; actives raise or lower the signal. In short, it runs like this: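 Human primary bronchial epithelial cells (BE3C system) dosed for 24 h; MMP-1 quantified by ELISA. Bidirectional fit against DMSO; cytotoxicity tracked in parallel cultures by SRB total-protein staining.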

A short description of experiment [2]: BSK_3C_Vis: BioMAP Diversity Plus: 3C Assay for Morphology Visualization (AID 2283025).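 Also: fitted both ways so gain or loss versus DMSO counts.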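 As to AC50: light microscopy image of cell morphology used as background control.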 Particulars: primary human endothelial cells (HUVEC). In short, it runs like this:
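Human umbilical vein endothelial cell morphology was inspected by light microscopy 24 h after chemical dosing; scored bidirectionally relative to DMSO.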

Read-out in experiment [3]: Pselectin, SELP (gene 6403)
Put plainly: BSK_4H_Pselectin: BioMAP Diversity Plus: 4H Assay for Pselectin Biomarker Activity (AID 2283026). Particulars: primary human endothelial cells (HUVEC); actives raise or lower the signal. The procedure, abridged: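 Primary human umbilical vein endothelial cells were treated 24 h, and cell-surface P-selectin was then quantified by ELISA. Bidirectional fit versus DMSO; cytotoxicity checked in parallel cultures by SRB total-protein staining.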

The nature of experiment [4]: BSK_4H_SRB: Viability Assessment in the BioMAP Diversity Plus: 4H Assay (AID 2283027).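 As to AC50: curves fitted both ways versus DMSO so AC50 may be loss or gain.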 The settings on record: primary human endothelial cells (HUVEC). In short, it runs like this: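 Human umbilical vein endothelial cells were dosed with chemical and, after 24 h, fixed with 10% TCA, stained with 0.1% sulforhodamine B, and read at 560 nm to give total protein as a cytotoxicity measure. Bidirectional fitting relative to DMSO control.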

The nature of experiment [5]: BSK_BE3C_SRB: Viability Assessment in the BioMAP Diversity Plus: BE3C Assay (AID 2283028). The settings on record: primary human bronchial epithelial cells. The procedure, abridged:
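Human bronchial epithelial primary cells in confluent culture, 24 h after chemical dosing; total protein by 0.1% SRB staining after 10% TCA fixation, read at 560 nm. Bidirectional fitting versus DMSO baseline.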

Read-out in experiment [6]: Thrombomodulin, THBD (gene 7056)
Put plainly: BSK_3C_Thrombomodulin: BioMAP Diversity Plus: 3C Assay for Thrombomodulin Biomarker Activity (AID 2283029). Particulars: primary human endothelial cells (HUVEC); actives raise or lower the signal. In short, it runs like this:
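Human umbilical vein endothelial cells were exposed to chemicals for 24 h; cell-surface thrombomodulin quantified by ELISA, with bidirectional fitting against DMSO baseline.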

Read-out in experiment [7]: Vascular endothelial growth factor receptor 2 (Homo sapiens) (UniProt P35968)
Kind of experiment: BSK_4H_VEGFRII: BioMAP Diversity Plus: 4H Assay for Vascular endothelial growth factor receptor 2 (VEGFR2) Biomarker Activity (AID 2283031).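 As to AC50: cell-surface VEGFR2 protein level quantified by ELISA.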 The settings on record: primary human endothelial cells (HUVEC); actives raise or lower the signal. In short, it runs like this:
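Primary human umbilical vein endothelial cells (4H system), 24 h exposure; cell-surface VEGFR2 measured by ELISA. Bidirectional fitting versus DMSO; cytotoxicity checked in parallel by SRB total-protein staining.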

Read-out in experiment [8]: Human Leukocyte Antigen - DR isotype (HLADR), HLA-DRA (gene 3122)
Put plainly: BSK_BE3C_HLADR: BioMAP Diversity Plus: BE3C Assay for Human Leukocyte Antigen - DR isotype (HLADR) Biomarker Activity (AID 2283032). The settings on record: primary human bronchial epithelial cells; actives raise or lower the signal. The procedure, abridged: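 Human primary bronchial epithelial cells (BE3C system) exposed to compound for 24 hours; cell-surface HLA-DR measured by ELISA, fitted bidirectionally relative to DMSO. Total protein by SRB in parallel cultures tracked cytotoxicity.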

Read-out in experiment [9]: Vascular cell adhesion molecule 1 (VCAM1), VCAM1 (gene 7412)
Kind of experiment: BSK_4H_VCAM1: BioMAP Diversity Plus: 4H Assay for Vascular cell adhesion molecule 1 (VCAM1) Biomarker Activity (AID 2283033). Particulars: primary human endothelial cells (HUVEC); actives raise or lower the signal. The procedure, abridged: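 Primary human umbilical vein endothelial cells, 4H stimulation system, treated for 24 h; cell-surface VCAM-1 quantified by ELISA. Bidirectional fitting against DMSO; cytotoxicity tracked by SRB total-protein staining in parallel cultures.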

Read-out in experiment [10]: Interferon-gamma inducible Protein 10 (IP10), CXCL10 (gene 3627)
Put plainly: BSK_BE3C_IP10: BioMAP Diversity Plus: BE3C Assay for Interferon-gamma inducible Protein 10 (IP10) Biomarker Activity (AID 2283034). Particulars: primary human bronchial epithelial cells; actives raise or lower the signal. The procedure, abridged:
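Primary human bronchial epithelial cells, with IP-10 measured by ELISA 24 hours after chemical dosing. Bidirectional fit against DMSO; cytotoxicity checked by SRB total protein staining in parallel cultures.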

Read-out in experiment [11]: Monokine induced gamma interferon (MIG), CXCL9 (gene 4283)
Kind of experiment: BSK_BE3C_MIG: BioMAP Diversity Plus: BE3C Assay for Monokine induced gamma interferon (MIG) Biomarker Activity (AID 2283035). Particulars: primary human bronchial epithelial cells; actives raise or lower the signal. The procedure, abridged: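 ELISA read-out of MIG in human lung bronchial epithelial primary cultures, 24 h post-dosing. Bidirectional curve fit vs DMSO baseline.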

Read-out in experiment [12]: Transforming growth factor beta 1 (TGFb1), TGFB1 (gene 7040)
Put plainly: BSK_BE3C_TGFb1: BioMAP Diversity Plus: BE3C Assay for Transforming growth factor beta 1 (TGFb1) Biomarker Activity (AID 2283036). Particulars: primary human bronchial epithelial cells; actives raise or lower the signal. In short, it runs like this: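 Primary human bronchial epithelial cells dosed with chemical; TGF-b1 measured by ELISA 24 h after dosing. Bidirectional curve fitting against DMSO negative control; SRB total-protein staining in parallel cultures gauged cytotoxicity.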

Read-out in experiment [13]: Plasminogen activator inhibitor-1 (PAI1), SERPINE1 (gene 5054)
Put plainly: BSK_BE3C_PAI1: BioMAP Diversity Plus: BE3C Assay for Plasminogen activator inhibitor-1 (PAI1) Biomarker Activity (AID 2283037). Particulars: primary human bronchial epithelial cells; actives raise or lower the signal. The procedure, abridged: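 Primary human bronchial epithelial cells (BE3C system) exposed 24 h; PAI-1 quantified by ELISA. Parallel sulforhodamine B staining of total protein flags cytotoxicity. Bidirectional fit versus DMSO.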

Read-out in experiment [14]: urokinase plasminogen activator (uPA), PLAU (gene 5328)
Put plainly: BSK_BE3C_uPA: BioMAP Diversity Plus: BE3C Assay for urokinase plasminogen activator (uPA) Biomarker Activity (AID 2283038).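 Also: uPA protein level quantified by ELISA in cell cultures; uPA read one day after compound addition.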 The settings on record: primary human bronchial epithelial cells; actives raise or lower the signal. In short, it runs like this:
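Primary human bronchial epithelial cells, uPA measured by ELISA 24 h after dosing. Bidirectional change relative to DMSO; cytotoxicity checked in parallel cultures by sulforhodamine B total-protein staining.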

Read-out in experiment [15]: Urokinase-type plasminogen activator receptor (uPAR), PLAUR (gene 5329)
Kind of experiment: BSK_BE3C_uPAR: BioMAP Diversity Plus: BE3C Assay for Urokinase-type plasminogen activator receptor (uPAR) Biomarker Activity (AID 2283039).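 Also: cells exposed to compound for one day before measurement.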 Particulars: primary human bronchial epithelial cells; actives raise or lower the signal. In short, it runs like this: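 Primary human bronchial epithelial cells dosed for 24 h; uPAR quantified by ELISA with bidirectional fitting against DMSO. Overt cytotoxicity assessed in parallel cultures by SRB total-protein staining (0.1% SRB, 560 nm).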

Read-out in experiment [16]: Interleukin-6 (IL6), IL6 (gene 3569)
Put plainly: BSK_CASM3C_IL6: BioMAP Diversity Plus: CASM3C Assay for Interleukin-6 (IL6) Biomarker Activity for (AID 2283040). The settings on record: primary human coronary artery smooth muscle cells; actives raise or lower the signal.

Read-out in experiment [17]: Interleukin-8 (IL8), CXCL8 (gene 3576)
Put plainly: BSK_CASM3C_IL8: BioMAP Diversity Plus: CASM3C Assay for Interleukin-8 (IL8) Biomarker Activity (AID 2283042).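 Also: IL-8 protein level quantified by ELISA.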 The settings on record: primary human coronary artery smooth muscle cells; actives raise or lower the signal.

Read-out in experiment [18]: Human Leukocyte Antigen - DR isotype (HLADR), HLA-DRA (gene 3122)
Kind of experiment: BSK_CASM3C_HLADR: BioMAP Diversity Plus: CASM3C Assay for Human Leukocyte Antigen - DR isotype (HLADR) Biomarker Activity (AID 2283043).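 Also: cell-surface HLA-DR protein level quantified by ELISA.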 The settings on record: primary human coronary artery smooth muscle cells; actives raise or lower the signal.

Read-out in experiment [19]: Urokinase-type plasminogen activator receptor (uPAR), PLAUR (gene 5329)
Kind of experiment: BSK_4H_uPAR: BioMAP Diversity Plus: 4H Assay for Urokinase-type plasminogen activator receptor (uPAR) Biomarker Activity (AID 2283030). The settings on record: primary human endothelial cells (HUVEC); actives raise or lower the signal. The procedure, abridged:
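Human umbilical vein endothelial cells in the 4H system, 24 h after chemical dosing. Cell-surface uPAR measured by ELISA, fitted in both directions versus DMSO; cytotoxicity checked by SRB total protein in parallel cultures.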

Read-out in experiment [20]: Tissue plasminogen activator (tPA), PLAT (gene 5327)
Kind of experiment: BSK_BE3C_tPA: BioMAP Diversity Plus: BE3C Assay for Tissue plasminogen activator (tPA) Biomarker Activity (AID 2283041).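 Also: tPA level quantified by ELISA one day after compound addition.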 Particulars: primary human bronchial epithelial cells; actives raise or lower the signal. The procedure, abridged: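 Primary human bronchial epithelial cells in the BE3C system, exposed to compound for 24 h. tPA was quantified by ELISA; DMSO served as baseline, with gain or loss of signal fitted. Cytotoxicity checked in parallel cultures by SRB total-protein staining.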

Where a structure was tested more than once in an assay, its records may differ in their call. Activity calls are given as the source filed them. The calls were made as follows: active = hit-call score of the fitted dose curve at least 0.9, where 1 is the maximum; inactive = score below 0.9.

`CC1(C)Cc2cccc(O)c2O1`: the outcome in experiment [1], in experiment [2], in [3], in experiment [4], in [5] and in experiment [6] was inactive. Besides, the outcome in [7], in experiment [8], in [9], in experiment [10], in experiment [11] and in experiment [12] was inactive. In addition, the result in experiment [13], in [14], in experiment [15], in experiment [16], in [17] and in experiment [18] was inactive.
As a reminder, the AC50 is the midpoint of the concentration-response curve, whichever way the signal moves. Take `CCCCC(CC)CO[N+](=O)[O-]` (centres undefined): the result in experiment [1], in experiment [6], in [10], in experiment [11], in [12] and in experiment [13] was inactive. Besides, the outcome in experiment [14], in experiment [15], in [20] and in experiment [17] was inactive. Further, the AC50 in experiment [2] was 37.4 µM (active); in experiment [3] it was 30.6 µM (active); in experiment [4] it was 36.1 µM (active); in [19] it was 33 µM (active); in experiment [7], 31.9 µM (active); in experiment [8] it was 32.6 µM (active). Besides, the figures for the AC50 in experiment [9], in experiment [16] and in [18] were 30.5 µM (active), 31.8 µM (active) and 28.2 µM (active), respectively.
Take `CCCCCCCCC(=O)NCc1ccc(O)c(OC)c1`: the outcome in experiment [1], in experiment [2], in experiment [3], in [5], in [6] and in [19] was inactive. The outcome in experiment [7], in experiment [8], in experiment [9], in experiment [11], in [12] and in [14] was inactive. The outcome in experiment [15], in [16], in experiment [20] and in [17] was inactive. In addition, the AC50 in experiment [4] was 20 µM (active); in experiment [10], 20 µM (active); in experiment [13], 20 µM (active); in experiment [18] it was 32.3 µM (active).
`O=c1[nH]c(=O)[nH]c(=O)[nH]1`: the result in [1], in experiment [2], in [3], in experiment [4], in [6] and in [19] was inactive. The outcome in experiment [7], in [8], in experiment [9], in experiment [10], in [11] and in experiment [12] was inactive. Further, the result in experiment [13], in experiment [14], in [15], in [16], in experiment [20] and in experiment [17] was inactive. For the same molecule, the result in [18] was inactive.
As to `O=C(O)C(F)(F)C(F)(F)C(F)(F)C(F)(F)C(F)(F)C(F)(F)F`, in [1], the AC50 is 13.6 µM (active). Also, the result in experiment [1], in experiment [2], in [3], in [4], in [5] and in [6] was inactive. Besides, the result in experiment [7], in experiment [8], in experiment [9], in experiment [10], in [11] and in experiment [12] was inactive. The outcome in experiment [13], in experiment [14], in [15], in [16], in experiment [20] and in experiment [17] was inactive. Moreover, the outcome in experiment [18] was inactive.
Regarding `ClC1=C(Cl)[C@]2(Cl)[C@H]3[C@H]([C@H]4C=C[C@H]3C4)[C@@]1(Cl)C2(Cl)Cl`, the result in experiment [1], in [4], in experiment [5], in [6], in experiment [19] and in experiment [11] was inactive. Besides, the outcome in experiment [14], in experiment [15], in experiment [16] and in experiment [17] was inactive. Moreover, the AC50 was 13.6 µM (active) in experiment [2]; 7.17 µM (active) in [3]; 2.01 µM (active) in experiment [7]; 13.1 µM (active) in [8]; 7.9 µM (active) in experiment [9]; 3.12 µM (active) in experiment [12]. For the same molecule, the half-maximal activity concentration (AC50) in [13] was 3.97 µM (active); in experiment [18], 5.83 µM (active).

Values taken from PubChem BioAssay (EPA / NIEHS).
